The text below walks through data of PubChem BioAssay (NCI).

Some test systems named below: RPMI-8226 leukemia; OVCAR-8 ovarian; OVCAR-5 ovarian; OVCAR-4 ovarian; SK-OV-3 ovarian; IGROV1 ovarian; OVCAR-3 ovarian; HS 578T breast; NCI/ADR-RES ovarian; T-47D breast; BT-549 breast; MDA-MB-435 melanoma; SW-620 colon; MCF7 breast; HCT-116 colon; HCC-2998 colon; KM12 colon.
Holding throughout (assay): NCI-60 one-dose screen, 48 h (100 = growth as untreated, 0 = no growth, -100 = all killed)
Holding throughout (settings): 10 µM unless noted

This is part of a sample that, as a whole, favours compounds with a hit. Of some 83,000 tested, about 20% had one in any assay.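 The endpoint reported here, percent growth, reads 100 for growth as untreated, 0 for no net growth and -100 for all cells dead.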 Values without a mark were called inactive. The source made the active and inactive calls. How the source made its calls: active means growth percent below 10; inactive means the rest.

With `O=Cc1c[nH]c2ccc(NC(=O)OCc3ccccc3)cc12`, the growth with RPMI-8226 leukemia is 93%; with OVCAR-8 ovarian, 103%; in the experiment on OVCAR-5 ovarian, 97.5%; with OVCAR-4 ovarian, 104%; with SK-OV-3 ovarian it was 97.6%; in the experiment with IGROV1 ovarian, 32.4%. Further, the growth with OVCAR-3 ovarian was 123%; in the experiment on HS 578T breast, 252%; in the experiment with NCI/ADR-RES ovarian, 96.3%; with T-47D breast it was 84.2%; in the experiment on BT-549 breast it was 21.4%; with MDA-MB-435 melanoma it was 115%. Moreover, the growth in the experiment on SW-620 colon is 121%; in the experiment with MCF7 breast, 100%; in the experiment with HCT-116 colon, 98.9%; in the experiment on HCC-2998 colon, 96.2%; in the experiment on KM12 colon, 123%.

As for `O=C1/C(=C/c2ccc([N+](=O)[O-])o2)Oc2ccc(Cl)cc21`, the growth with RPMI-8226 leukemia was -11.3% (active); in the experiment with OVCAR-8 ovarian, -14.9% (active); in the experiment on OVCAR-5 ovarian, 46.1%; in the experiment on OVCAR-4 ovarian it was -48% (active); in the experiment with SK-OV-3 ovarian it was 85.6%; in the experiment on IGROV1 ovarian, -53.6% (active). The growth with OVCAR-3 ovarian is -74.5% (active); in the experiment on HS 578T breast, 68.7%; in the experiment on NCI/ADR-RES ovarian, 56.1%; with T-47D breast, -28.9% (active); in the experiment on BT-549 breast, -53.4% (active); with MDA-MB-435 melanoma it was -72.8% (active). Further, the growth in the experiment on SW-620 colon is -78.7% (active); in the experiment with MCF7 breast, -24.6% (active); with HCT-116 colon, -26.6% (active).

For `COc1ccc(Nc2ccnc(NCCCNc3ccnc4cc(Cl)ccc34)n2)cc1`, the growth in the experiment with RPMI-8226 leukemia is -60.5% (active); with OVCAR-8 ovarian, 5.52% (active); in the experiment on OVCAR-5 ovarian it was -19.9% (active); with OVCAR-4 ovarian it was 11.8%; in the experiment with SK-OV-3 ovarian, -5.22% (active); in the experiment with IGROV1 ovarian, 21.7%. Besides, the growth with OVCAR-3 ovarian was -84.5% (active); in the experiment on HS 578T breast, -52.2% (active); in the experiment on NCI/ADR-RES ovarian it was 35.4%; in the experiment with T-47D breast, -51.8% (active); with BT-549 breast, -16.8% (active); in the experiment on MDA-MB-435 melanoma, -94.7% (active). The growth in the experiment with SW-620 colon is -48.7% (active); in the experiment on MCF7 breast, -2.74% (active); in the experiment on HCT-116 colon it was -100% (active); with HCC-2998 colon, -74.9% (active).

As to `CCc1[nH]nc(-c2ccc(OC)cc2)c1-c1ccccc1OCCN(CC)CC`, the growth in the experiment on RPMI-8226 leukemia was 97.5%; in the experiment with OVCAR-8 ovarian, 107%; in the experiment on OVCAR-5 ovarian, 92.6%; with OVCAR-4 ovarian, 91.4%; in the experiment with SK-OV-3 ovarian it was 91.8%; in the experiment on IGROV1 ovarian it was 98.6%. Also, the growth was 104% with OVCAR-3 ovarian; 99.4% in the experiment on HS 578T breast; 100% with NCI/ADR-RES ovarian; 97.4% in the experiment on T-47D breast; 87.7% with BT-549 breast; 101% with MDA-MB-435 melanoma. For the same compound, the growth in the experiment on SW-620 colon is 104%; in the experiment with MCF7 breast, 93.2%; with HCT-116 colon, 83.9%; with HCC-2998 colon, 103%; in the experiment with KM12 colon, 106%.

On to `COc1cc(NC(=O)c2cc3ccccc3cc2O)c(OC)cc1Cl`, for which the growth is -48.7% (active) in the experiment with RPMI-8226 leukemia; 7.08% (active) with OVCAR-8 ovarian; 2.16% (active) in the experiment on OVCAR-5 ovarian; 38.4% in the experiment on OVCAR-4 ovarian; -14.9% (active) in the experiment with SK-OV-3 ovarian; -31% (active) with IGROV1 ovarian. The growth in the experiment with OVCAR-3 ovarian is 10.7%; in the experiment on HS 578T breast, 51.7%; with NCI/ADR-RES ovarian it was -20.6% (active); with T-47D breast, 4.25% (active); with BT-549 breast, -24.3% (active); with MDA-MB-435 melanoma, 3.67% (active). The growth is 17.5% with SW-620 colon; 2.91% (active) in the experiment with MCF7 breast; -21.3% (active) in the experiment with HCT-116 colon; -40.4% (active) in the experiment with HCC-2998 colon; 5.63% (active) in the experiment on KM12 colon.

On to `O=C1c2ccccc2C(=O)c2c1cccc2-n1nnc2ccccc21`, for which the growth is 59.8% in the experiment with RPMI-8226 leukemia; 102% in the experiment on OVCAR-8 ovarian; 105% in the experiment on OVCAR-5 ovarian; 97.5% in the experiment on OVCAR-4 ovarian; 119% with SK-OV-3 ovarian; 82.9% in the experiment on IGROV1 ovarian. Besides, the growth is 115% in the experiment on OVCAR-3 ovarian; 94.2% in the experiment with HS 578T breast; 107% in the experiment on NCI/ADR-RES ovarian; 93.5% with T-47D breast; 113% in the experiment on BT-549 breast; 121% in the experiment with MDA-MB-435 melanoma. Besides, the growth is 105% in the experiment on SW-620 colon; 112% in the experiment on MCF7 breast; 86.5% in the experiment with HCT-116 colon; 83.4% with HCC-2998 colon; 110% in the experiment on KM12 colon.

As to `COc1ccc(C(=O)C(C)Br)cc1OC` (configuration not stated), the growth was 85.5% with RPMI-8226 leukemia; 88.3% in the experiment with OVCAR-8 ovarian; 84.7% in the experiment on OVCAR-5 ovarian; 84% with OVCAR-4 ovarian; 115% in the experiment on SK-OV-3 ovarian; 76.5% with IGROV1 ovarian. Besides, the growth in the experiment with OVCAR-3 ovarian was 61.5%; in the experiment on HS 578T breast, 95.2%; with NCI/ADR-RES ovarian, 96.1%; in the experiment with T-47D breast, 82.6%; in the experiment with BT-549 breast, 94.3%; in the experiment with MDA-MB-435 melanoma it was 87.4%. The growth in the experiment on SW-620 colon was 40.8%; with MCF7 breast it was 84.4%; in the experiment on HCT-116 colon it was 52.2%; in the experiment with HCC-2998 colon, 101%; in the experiment on KM12 colon, 93.3%.

Regarding `CSc1nnc(C2=CC(=O)c3ccccc3C2=O)n1-c1ccccc1`, the growth with RPMI-8226 leukemia was 72.2%; in the experiment on OVCAR-8 ovarian, 94.6%; with OVCAR-5 ovarian, 113%; with OVCAR-4 ovarian, 99.2%; with SK-OV-3 ovarian, 93.7%; in the experiment on IGROV1 ovarian, 80.4%. The growth with OVCAR-3 ovarian was 91.6%; in the experiment on HS 578T breast, 112%; with NCI/ADR-RES ovarian it was 98%; in the experiment on T-47D breast it was 78.4%; with BT-549 breast, 92.9%; with MDA-MB-435 melanoma, 96.7%. The growth in the experiment on SW-620 colon was 92.1%; in the experiment on MCF7 breast it was 94.5%; with HCT-116 colon, 73.8%; with HCC-2998 colon, 85%; in the experiment with KM12 colon it was 61.5%.

Consider `Cc1cc2c(cc1C)Nc1sc(NC(=O)CN3CCN(C)CC3)nc1C(=O)N2`, for which the growth with RPMI-8226 leukemia is 105%; in the experiment with OVCAR-8 ovarian, 103%; in the experiment with OVCAR-5 ovarian it was 105%; in the experiment with OVCAR-4 ovarian it was 108%; in the experiment with SK-OV-3 ovarian, 99.6%; with IGROV1 ovarian it was 112%. Besides, the growth with OVCAR-3 ovarian was 112%; in the experiment with HS 578T breast it was 106%; in the experiment on NCI/ADR-RES ovarian it was 103%; with T-47D breast, 94.1%; in the experiment with BT-549 breast, 109%; in the experiment with MDA-MB-435 melanoma it was 111%. Further, the growth in the experiment with SW-620 colon was 116%; in the experiment with MCF7 breast, 97.5%; with HCT-116 colon it was 101%; with HCC-2998 colon, 101%; in the experiment on KM12 colon it was 102%.

On to `CCCC[N+](CCCC)=c1ccc2nc3c(C)cc(N(CC)CC)cc3sc-2c1`, for which the growth in the experiment with RPMI-8226 leukemia was -48.2% (active); in the experiment on OVCAR-8 ovarian, 5.84% (active); in the experiment on OVCAR-5 ovarian, 4.55% (active); in the experiment on OVCAR-4 ovarian, 22.9%; in the experiment with SK-OV-3 ovarian, -8.75% (active); in the experiment with IGROV1 ovarian it was 43.2%. Also, the growth in the experiment with OVCAR-3 ovarian is -23.3% (active); in the experiment with HS 578T breast, 6.6% (active); with NCI/ADR-RES ovarian it was -11.9% (active); in the experiment on T-47D breast it was -23.3% (active); with BT-549 breast it was 2.12% (active); in the experiment on MDA-MB-435 melanoma it was -88.1% (active). For the same compound, the growth in the experiment with SW-620 colon was -71.9% (active); in the experiment on MCF7 breast, -50% (active); in the experiment with HCT-116 colon, -24.7% (active); in the experiment with HCC-2998 colon it was 24.4%; with KM12 colon, 0.608% (active).
